Screens deposited in PubChem BioAssay by National Center for Advancing Translational Sciences (NCATS).
Shown are actives, neighbours in structure and some others; about 2.6% of the full set was active somewhere.
Cruzain Triton: qHTS Assay for Promiscuous and Specific Inhibitors of Cruzain (with detergent). Potency, µM, for the others: max response, negative = inhibition, usual class: inhibitors. 200,000 tested, 0.43% active. purified cruzain, Z-FR-AMC fluorescence, 0.01% Triton. Cruzipain (Trypanosoma cruzi), P25779;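 further: plate controls were neutral wells for no effect and buffer without enzyme for full effect; nearly all actives have a fitted effect of over 40% in size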
Target sequence (P25779 123-467 limits assumed): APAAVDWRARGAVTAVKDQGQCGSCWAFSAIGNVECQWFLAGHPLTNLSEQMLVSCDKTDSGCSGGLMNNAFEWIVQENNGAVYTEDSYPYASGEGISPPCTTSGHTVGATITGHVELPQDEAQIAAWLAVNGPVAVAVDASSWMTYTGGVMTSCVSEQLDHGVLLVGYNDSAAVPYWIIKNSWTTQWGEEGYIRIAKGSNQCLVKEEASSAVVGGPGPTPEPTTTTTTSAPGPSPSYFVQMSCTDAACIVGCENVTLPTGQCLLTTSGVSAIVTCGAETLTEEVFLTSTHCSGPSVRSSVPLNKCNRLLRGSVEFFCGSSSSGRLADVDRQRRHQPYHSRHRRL
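Compounds were screened in titration against cruzain (1.5 nM) with 0.01% Triton X-100 to counter colloidal aggregation. Activity was the AMC fluorescence increase over 60 s after adding 2 uM Z-FR-AMC at pH 5.5.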
Cruzain inh noDet: qHTS Assay for Promiscuous and Specific Inhibitors of Cruzain (without detergent) | Cruzipain (Trypanosoma cruzi), P25779 | purified cruzain, Z-FR-AMC fluorescence, no detergent | Potency, µM, for the others: max response, negative = inhibition, most hits filed as inhibitors | 200,000 tested, 2.3% active;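 further: plate controls were enzyme without inhibitor for no effect and buffer without enzyme for full effect; nearly all actives have a fitted effect of over 40% in size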
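Detergent-free condition (0.00005% Triton X-100) in acetate buffer pH 5.5 with DTT. 1.5 nM enzyme and compound were pre-mixed 15 min, then 2 uM Z-FR-AMC substrate added; reaction progress from fluorescence change between first and third reads (60 s).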
Papain counter: qHTS Assay for Inhibitors of Papain: Counterscreen for Cruzain Assay. shares compounds with Cruzain Triton. purified papain, Z-FR-AMC fluorescence cleavage. Potency, µM, without a hit: max response, negative = inhibition, actives largely listed as inhibitors. 410 tested, 41% active. AID 2161, 2009;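 further: 0% = no-compound wells and -100% = no-enzyme wells; nearly all actives have a fitted effect of over 35% in size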
Target sequence (P00784 whole entry, looked up): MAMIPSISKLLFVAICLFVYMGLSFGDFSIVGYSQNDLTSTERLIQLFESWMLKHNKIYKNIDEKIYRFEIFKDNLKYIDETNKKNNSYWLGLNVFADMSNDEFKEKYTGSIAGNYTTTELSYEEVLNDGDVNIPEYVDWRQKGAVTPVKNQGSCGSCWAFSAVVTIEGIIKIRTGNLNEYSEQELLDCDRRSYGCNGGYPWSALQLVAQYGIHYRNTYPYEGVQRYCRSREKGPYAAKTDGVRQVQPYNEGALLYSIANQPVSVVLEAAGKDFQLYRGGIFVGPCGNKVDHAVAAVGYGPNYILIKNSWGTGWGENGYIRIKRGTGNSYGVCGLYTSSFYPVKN
* = called active by the depositor; ? = inconclusive; . = no result given. The call rests on the fitted dose curve; in most records, active means well fitted curve in the direction sought with a large enough effect; inconclusive means small, poorly fitted or top-dose-only effect, or another doubt; inactive means no such curve, though single readings can be large; an effect the other way counts as inactive or inconclusive. Potency means the concentration at half of the fitted maximal effect.

SMILES	Cruzain Triton	Cruzain inh noDet	Papain counter
COc1cccc(CN2C(=O)c3ccccc3Sc3ccc(C(=O)NCCc4ccc(Cl)cc4)cc32)c1	-3%	20µM*	8%
Cc1cc(OCC(=O)N(C)C)c2c(-c3ccccc3)cc(=O)oc2c1	0%	-6%	.
CCCCN(CC)C(=O)CSc1cc(=O)n(C)c2ccccc12	0%	-3%	.
CCOc1ccc(NC(=O)c2ccc(CNc3c(NC4CCCCC4)c(=O)c3=O)cc2)cc1	0%	4µM*	8%
O=C(NC(Nc1cc(C(F)(F)F)ccc1Cl)C(=O)c1ccccc1)c1ccccc1 (stereo unspecified)	-2%	?	.
CC(=O)c1cccc(NC(=O)CSc2nnc3ccc(-c4ccc(C)cc4)nn23)c1	-2%	12%	.
COc1ccc(-c2cc(C#N)nc(N3CCN(C)CC3)n2)cc1	25µM*	16µM*	-18%
O=C(/C=C/c1ccco1)NC(=S)Nc1cccc(-c2nc3ccccc3o2)c1	-8%	10µM*	.
COC(=O)CCCC[C@@H]1SC[C@@H]2NC(=O)N[C@@H]21	7%	4%	.
CCCc1cc(=O)n2[nH]c(-c3cc(OC)c(OC)c(OC)c3)nc2n1	3%	-4%	.
COc1ccc(-c2nn3c(-c4cc(C)[nH]n4)nnc3s2)cc1	.	.	7%
Cc1cccc2cc(C#N)c(SCC(=O)N3CCC(C)CC3)nc12	-11%	-13%	.
N#Cc1nc(NCCCCO)nc(Nc2ccccc2)n1	.	.	2.2µM*
O=C(CS(=O)(=O)c1cccc2nsnc12)N1CCN(c2cccc(C(F)(F)F)c2)CC1	-6%	?	.
O=C(Nc1ccc2nn(-c3ccccc3)nc2c1)c1ccc2c(c1)OCCO2	-7%	?	.
CN(C1CCCCC1)S(=O)(=O)Cc1ccccc1	-2%	-14%	.
O=C(N/N=C/c1ccc([N+](=O)[O-])o1)c1cc(-c2cccc(Br)c2)nc2ccccc12	-3%	?	.
CCC(CC)c1nnc(NC(=O)c2ccc(N3CCCCC3)c([N+](=O)[O-])c2)s1	-5%	0%	.
Cc1ccc(NC(=O)C2CC(=O)N/C(=N/N=C/c3ccco3)S2)cc1 (stereo unspecified)	-2%	?	.
CCc1nnc(NS(=O)(=O)c2ccc(NC(=S)NC(=O)c3ccc(Br)cc3)cc2)s1	?	7%	.
O=C(Nc1ccc2c(c1)CCC2)C1CCN(c2c3c(nc4ncnn24)CCC3)CC1	-6%	?	.
O=C(NCCc1nc2ccccc2n1Cc1ccccc1F)c1ccc(F)cc1	3.2µM*	8%	-9%
N#Cc1c(N2CCOCC2)nc(-c2ccco2)c2c1CCCC2	13µM*	10µM*	5.6µM*
COc1ccc(Br)cc1/C=N/NC(=O)CNC(=O)/C=C/c1ccccc1	-4%	?	.
CCOC(=O)c1sc(N/N=C/c2cccc(C)c2)nc1C	1.4µM*	?	1.3µM*
SMILES	Cruzain Triton	Cruzain inh noDet	Papain counter
Cc1nnc(NC2(C(F)(F)F)C(=O)Nc3c2c(=O)n(C)c(=O)n3C)s1 (stereo unspecified)	3%	9%	.
O=C(Nc1ccc2oc(-c3ccccc3Cl)nc2c1)c1cncc(Br)c1	-1%	-28%	.
CC(C)Nc1nc(C#N)nc(NC(C)C)n1	11µM*	16µM*	5µM*
CC(C)CCNC(=O)Cn1c(SCc2cccc(F)c2)nc2ccncc21	.	.	-14%
CCC(C(=O)NC1CCCC1)n1c(SCc2cccc(C)c2)nc2ccncc21 (stereo unspecified)	-15%	1%	.
Cc1cc(C)cc(N2C(=O)CS(=O)(=O)C23C(=O)N(C)c2ccccc23)c1 (stereo unspecified)	-1%	-20%	.
CNc1oc(/C=C/c2cc(OC)c(OC)c(OC)c2)nc1C#N	28µM*	10µM*	8.9µM*
Cc1ccc(Nc2nc3ccccc3s2)c(C)c1	-9%	-3%	.
O=C(Cc1csc2ccccc12)NCc1ccccc1F	-9%	8%	.
Cc1cc(OCCCn2c(CCNC(=O)C3CCCCC3)nc3ccccc32)ccc1Cl	1.4µM*	7%	13µM*
CC(=O)N1CCc2cc(S(=O)(=O)NC(CC(C)C)C(=O)Nc3ccc4c(c3)OCCO4)ccc21 (stereo unspecified)	-1%	?	.
O=C(C1CCN(S(=O)(=O)c2ccccc2)CC1)N(CCc1ccccc1)Cc1ccco1	-7%	2%	.
N#CC(C#N)=NNc1cccc(Cl)c1	11µM*	13µM*	28µM*
Cc1cc(Br)ccc1NC(=O)CCSc1ccccc1	-2%	5%	.
Cc1nc2cc(-c3ccccc3)nn2c(C)c1CCC(=O)N1CCN(c2ccccc2)CC1	3%	?	-30%
CC(C)CNc1nc(N)c([N+](=O)[O-])c(NCC2CCCO2)n1 (stereo unspecified)	-8%	4%	.
Cc1sc(NC(=O)COc2ccccc2)c(C#N)c1-c1ccccc1	?	-18%	.
FC(F)Sc1ccc(N=C2NN=C(c3ccc4c(c3)OCCO4)CS2)cc1	0%	3.2µM*	-12%
COC(=O)CSc1nnc(C)n1-c1ccc(C)cc1	2%	4%	.
O=C(N/N=C/C=C\c1ccccc1[N+](=O)[O-])c1ccccn1	-9%	4%	.
CC(=O)c1cccc(NC(=O)CSc2nnc3ccc(-c4ccc(Cl)cc4)nn23)c1	2%	11%	.
CCN(CCO)c1nc(SC)nc2c1sc1nc(-c3ccco3)c3c(c12)CCC3	8.9µM*	6.3µM*	13µM*
COc1ccccc1/C=C1\S/C(=N/NC(=O)c2cccc(Br)c2)NC1=O	-17%	-9%	.
O=C(CSc1nc2c([nH]c3ccccc32)c(=O)n1-c1ccccc1)Nc1ccc2c(c1)OCO2	-2%	?	.
COc1ccc(NS(=O)(=O)c2ccc(NC(=S)NC(=O)c3ccc(Br)cc3)cc2)nn1	-7%	2%	.
SMILES	Cruzain Triton	Cruzain inh noDet	Papain counter
O=C(COc1ccc(F)cc1)NCCc1nc2ccccc2[nH]1	1.6µM*	-8%	3.5µM*
CC(C)Nc1nc(C#N)nc(Nc2ccccc2)n1	.	.	2.2µM*
CCCc1cc(=O)[nH]c(SCc2ccc(Cl)cc2)n1	-1%	?	.
C/C(=C\C(=O)c1ccc(Br)cc1)Nc1ccc(Cl)cc1	-7%	-22%	.
CCc1ccccc1NC(=O)C(CC)Sc1nc2cc3c(cc2c(=O)n1Cc1ccco1)OCO3 (stereo unspecified)	8%	3%	.
COc1ccc(CCNC(=O)c2ccc3c(c2)N(Cc2ccc(C)cc2)CCS3)cc1OC	-4%	-2%	.
CCOc1ccc(OCC)c(NC(=O)CCS(=O)(=O)c2ccc(Br)s2)c1	-7%	6%	.
Cc1cccc(NC(=O)/C(C#N)=C/c2ccc(C)o2)c1	-9%	2%	.
COc1ccc2c(c1)c1c(c(=O)n(Cc3ccccc3)c(=O)n1CC(=O)Nc1c(C)cccc1C)n2C	-1%	3%	.
Cc1nn(-c2ccccc2)c(N2CCCC2)c1/C=N/O	-1%	4%	.
COc1ccc(OC)c(NC(=O)CC2SC(=Nc3ccccc3)N(CCc3ccccn3)C2=O)c1 (stereo unspecified)	-4%	?	.
CC(C)NC(=O)COC(=O)CNC(=O)C1CCCCC1	.	.	-58%
O=C(CNC(=O)C1CCCCC1)OCC(=O)c1ccc(Br)cc1	.	.	-24%
Nc1cc(=O)nc(SCC(=O)NCc2ccccc2)n1CCc1ccccc1	2%	5%	.
COCCCNc1nc2c(c(=O)[nH]c(=O)n2C)n1CCCc1ccccc1	0%	-7%	.
CSCC[C@H](NC(=O)COc1ccc(Cl)cc1Cl)c1nc2ccccc2[nH]1	6.3µM*	7%	-4%
O=C1OC(/C=C/c2ccc(Cl)cc2)=NC/1=C/c1ccco1	2.5µM*	16µM*	-15%
COc1cccc(Nc2nc(C#N)nc(NC3CCCC3)n2)c1	.	.	0.28µM*
CCCCNC(=O)c1onc(CSc2cc(C)ccc2C)c1C(=O)O	-4%	7%	.
